These sequences were tested on PPARg:RXRa 30nM:10nM, anti-RXR (NR concentration 30 nM, RXRa partner concentration 10 nM) (assay: PBM binding z-score (relative to random genomic background probes); higher = stronger binding; sequences stand for … in GC…GCGATTGACAGCGTAGAATGAAGG).
Summary of the method: (§1)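 Each nuclear receptor dimer, without ligand, was incubated for 1 h on custom Agilent 4×180K protein-binding microarrays. Binding was detected with antibodies against each partner (one per run), and scanned fluorescence was regression-normalized. The binding z-scores are referenced to random human genomic background probes.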
In the case of CCTAGTTGGTCAGGAGGTCACACTCCGGATATGA, the PBM binding z-score is reported as 1.65.
Sequence ACTATTAGATGACTTAGGGCAACCGATACGACGC has a PBM binding z-score of 0.441.
CGAACTAGGTCATTGACAGGACAGTGAGTAGTAA showed a PBM binding z-score of 3.7.
With GGAACGAGGGCATTCGAGGTGATAGCATGGCGAT the PBM binding z-score was 0.0745.
With GCGACTGGGGCATCAGCAGGTTACCAGAACTTAA the PBM binding z-score was -0.35.
CCTAGCAGGCCAACCTGGGTCACTCAAGGCTTGA was tested, and the PBM binding z-score was -0.969.
TGAATGAGGTCATAAGATCAGGGAACGTTGCAAA showed a PBM binding z-score of 4.09.
GATACATGGTCAAGGCCAGAGTACGCGTATTGAT gave a PBM binding z-score of 0.162.
CGTGCAAGGTCAGCAGGTCAGTGAAAGCGACGTG was tested, and the PBM binding z-score was 1.7.
TTACCAAGGTGAGCTGAGGTCATTGATCCAACTC was tested, and the PBM binding z-score was 0.796.
Work on CAAACCAGGTCACCGGAAGGTCAAAGTCCGCATG yielded a PBM binding z-score of 4.07.
With ACAAGCAGGCCAAGTTTGGGTCACTCAAACAAAG the PBM binding z-score was -0.289.
TCTTGTAGATCAATAGAGGTCAAGAAAGTGCGCT showed a PBM binding z-score of 3.08.
In the case of ACTCGGAGGACAAAGGTTAGAGCTACGCCAGTGA, the PBM binding z-score is reported as 3.29.
Work on CAAACTAGGTCACCGGAAGGTCCAAGTCCGCATG yielded a PBM binding z-score of 5.06.
With GCGACTGGGGCATGAGCAGGTTACCATAACTTAA the PBM binding z-score was -0.134.
With ATCTCTAGGTAAAGATAGTTCAGTGCATGCAAAT the PBM binding z-score was 0.0573.
TAGCATAGGTCATTCAGGGGCCAGTATAGAAAGC showed a PBM binding z-score of 1.5.
ATCGAAAGGTGGTGAGGTGAGTATACAGAAAGGC showed a PBM binding z-score of 0.347.
CCTACTGGGCCATTCAGCGGTCATTGATCATATG was tested, and the PBM binding z-score was -0.375.
CTCGAAAGGTCGGTTGAGGAGAGTATACGGATAA showed a PBM binding z-score of 0.298.
Work on TCAGACAGGTGAAGGTAACTCACGTACGCAGTCG yielded a PBM binding z-score of 3.55.
Sequence TCTCGTAGATCAATAGAGGTTAAGAAAGTGCGCT has a PBM binding z-score of 2.83.
For ACCGAAAGGTCGAGGTGAGTATAGAGAAAGGGAA, the PBM binding z-score was 1.22.
TTACCAAGGTGATAGGTCGTTGATGCACGCCTTG was tested, and the PBM binding z-score was 3.82.
TCTATTAGTTGATTTGGGCAACCGAAACAGCGGA was tested, and the PBM binding z-score was 3.74.
With CAAACTAGGTCATGAGGTCAAAGTCCGCTTCCCG the PBM binding z-score was 6.58.
CGTCCAAGGCCAAGGTCAGTGAAAGAGACTCGAA gave a PBM binding z-score of -0.305.
ATCTCTAGGTAAAAGTTCAGCGAATCCCGAGGAT showed a PBM binding z-score of 8.78.
ATACCAAGGTGATCGTGAGATCGTTGATACTAAC was tested, and the PBM binding z-score was -0.226.
Sequence CCTACTGGGCCACGAAAGGTCTTTGATTCAGTGA has a PBM binding z-score of -0.0558.
Sequence GCTAGTAGTTGAAAGGGCAACCGAATGATTCTCG has a PBM binding z-score of 4.3.
AGTAGCAGGCCAAGTTTGGGTCACTCAAACAAAG was tested, and the PBM binding z-score was -0.474.
CCGACTGGGGCAAAGGTTACCAGACTCAGTACGA showed a PBM binding z-score of 8.75.
ATCTCAAGGTAAAAGTTCAGTGAATCCCGAGGAT gave a PBM binding z-score of 2.83.
With CCTACTGGGCCACGAAAGGTTATTGATTCAGTGA the PBM binding z-score was 0.563.
Work on ACTTACGCGTCAACGAGGTTATAGCACGCGTATA yielded a PBM binding z-score of 0.115.
TCTTGTAGATCAAAGGTTAACAAAGCCGAAGCCT gave a PBM binding z-score of 7.57.
With TCTTGTAGATCAACAGGAGGTTAGGAAAGATCGA the PBM binding z-score was 2.59.
TCTATTTGTTGAAGGGCAACCGACGAGTCCGTTT was tested, and the PBM binding z-score was 3.99.

These sequences were tested on PPARg:RXRa 90nM:30nM, anti-RXR (NR concentration 90 nM, RXRa partner concentration 30 nM) in the same assay as above.
Summary of the method: as §1
CCTAGTTGGTCAGGAGGTCACACTCCGGATATGA showed a PBM binding z-score of 3.38.
ACTATTAGATGACTTAGGGCAACCGATACGACGC showed a PBM binding z-score of 0.295.
CGAACTAGGTCATTGACAGGACAGTGAGTAGTAA was tested, and the PBM binding z-score was 5.57.
Sequence GGAACGAGGGCATTCGAGGTGATAGCATGGCGAT has a PBM binding z-score of 0.494.
GCGACTGGGGCATCAGCAGGTTACCAGAACTTAA gave a PBM binding z-score of 0.126.
Work on CCTAGCAGGCCAACCTGGGTCACTCAAGGCTTGA yielded a PBM binding z-score of -0.0466.
TGAATGAGGTCATAAGATCAGGGAACGTTGCAAA gave a PBM binding z-score of 6.04.
With GATACATGGTCAAGGCCAGAGTACGCGTATTGAT the PBM binding z-score was 0.303.
CGTGCAAGGTCAGCAGGTCAGTGAAAGCGACGTG showed a PBM binding z-score of 3.51.
Sequence TTACCAAGGTGAGCTGAGGTCATTGATCCAACTC has a PBM binding z-score of 1.62.
For CAAACCAGGTCACCGGAAGGTCAAAGTCCGCATG, the PBM binding z-score was 6.45.
ACAAGCAGGCCAAGTTTGGGTCACTCAAACAAAG gave a PBM binding z-score of 0.124.
Work on TCTTGTAGATCAATAGAGGTCAAGAAAGTGCGCT yielded a PBM binding z-score of 3.18.
In the case of ACTCGGAGGACAAAGGTTAGAGCTACGCCAGTGA, the PBM binding z-score is reported as 5.35.
With CAAACTAGGTCACCGGAAGGTCCAAGTCCGCATG the PBM binding z-score was 7.02.
Work on GCGACTGGGGCATGAGCAGGTTACCATAACTTAA yielded a PBM binding z-score of 0.437.
ATCTCTAGGTAAAGATAGTTCAGTGCATGCAAAT was tested, and the PBM binding z-score was 0.225.
TAGCATAGGTCATTCAGGGGCCAGTATAGAAAGC was tested, and the PBM binding z-score was 3.18.
For ATCGAAAGGTGGTGAGGTGAGTATACAGAAAGGC, the PBM binding z-score was 0.438.
In the case of CCTACTGGGCCATTCAGCGGTCATTGATCATATG, the PBM binding z-score is reported as 0.242.
CTCGAAAGGTCGGTTGAGGAGAGTATACGGATAA gave a PBM binding z-score of 0.525.
TCAGACAGGTGAAGGTAACTCACGTACGCAGTCG showed a PBM binding z-score of 2.75.
In the case of TCTCGTAGATCAATAGAGGTTAAGAAAGTGCGCT, the PBM binding z-score is reported as 2.12.
Work on ACCGAAAGGTCGAGGTGAGTATAGAGAAAGGGAA yielded a PBM binding z-score of 2.51.
Sequence TTACCAAGGTGATAGGTCGTTGATGCACGCCTTG has a PBM binding z-score of 5.61.
Work on TCTATTAGTTGATTTGGGCAACCGAAACAGCGGA yielded a PBM binding z-score of 3.01.
For CAAACTAGGTCATGAGGTCAAAGTCCGCTTCCCG, the PBM binding z-score was 8.76.
Sequence CGTCCAAGGCCAAGGTCAGTGAAAGAGACTCGAA has a PBM binding z-score of 0.665.
ATCTCTAGGTAAAAGTTCAGCGAATCCCGAGGAT showed a PBM binding z-score of 9.67.
Sequence ATACCAAGGTGATCGTGAGATCGTTGATACTAAC has a PBM binding z-score of -0.234.
CCTACTGGGCCACGAAAGGTCTTTGATTCAGTGA was tested, and the PBM binding z-score was 0.769.
GCTAGTAGTTGAAAGGGCAACCGAATGATTCTCG was tested, and the PBM binding z-score was 5.8.
AGTAGCAGGCCAAGTTTGGGTCACTCAAACAAAG showed a PBM binding z-score of -0.201.
Sequence CCGACTGGGGCAAAGGTTACCAGACTCAGTACGA has a PBM binding z-score of 9.25.
In the case of ATCTCAAGGTAAAAGTTCAGTGAATCCCGAGGAT, the PBM binding z-score is reported as 4.24.
Sequence CCTACTGGGCCACGAAAGGTTATTGATTCAGTGA has a PBM binding z-score of 1.69.
ACTTACGCGTCAACGAGGTTATAGCACGCGTATA gave a PBM binding z-score of 0.253.
In the case of TCTTGTAGATCAAAGGTTAACAAAGCCGAAGCCT, the PBM binding z-score is reported as 9.81.
TCTTGTAGATCAACAGGAGGTTAGGAAAGATCGA showed a PBM binding z-score of 1.79.
TCTATTTGTTGAAGGGCAACCGACGAGTCCGTTT gave a PBM binding z-score of 3.24.

Reference: the supplement of paper PMC6555819
